Screening data (PubChem)
HP1b binding inh: HTS for Inhibitors of HP1-beta Chromodomain Interactions with Methylated Histone Tails. Chromobox protein homolog 1 (Homo sapiens), P83916. AlphaScreen HP1-beta / biotin-H3K9me3 peptide binding. Potency, µM (doses to about 114 µM), usual class: inhibitors. 390,000 compounds, 0.56% hits; further: nearly all actives have a fitted effect of over 70% in size
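AlphaScreen: HP1-beta (50 nM) preformed 30 min with biotin-H3(1-18)K9me3 peptide (50 nM) in PBS pH 7.4, 0.01% Tween-20. Compound added for 30 min at RT, then streptavidin donor/nickel chelate acceptor beads (10 ug/mL) for 30 min.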
BAZ2B block: qHTS Assay for Inhibitors of BAZ2B; Bromodomain adjacent to zinc finger domain protein 2B (Homo sapiens), Q9UIF8; AlphaScreen BAZ2B-H3K14Ac peptide displacement; Potency, µM (doses to about 114 µM), usual class: inhibitors; 360,000 compounds, 4.4% hits; further: nearly all actives have a fitted effect of over 60% in size
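Complex of BAZ2B and biotin-H3K14Ac (50 nM apiece) forms over 30 min at RT, then faces library compounds up to 110 uM for another 30 min; AlphaScreen beads added, 20 min dark incubation, luminescence read.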
JMJD2A Tudor inh: qHTS Assay for Inhibitors of JMJD2A-Tudor Domain; AlphaScreen JMJD2A-Tudor / H3K4me3 peptide binding; Potency, µM (titrated, usually from 114 µM), actives largely listed as inhibitors; Lysine-specific demethylase 4A (Homo sapiens), O75164; 390,000 compounds, 4.4% hits; further: nearly all actives have a fitted effect of over 50% in size
KAT2A inh: qHTS Assay for Inhibitors of GCN5L2; GCN5L2 HAT assay, ThioGlo1 CoA-SH fluorescence; AID 504327, 2011; 390,000 compounds, 0.21% hits; Potency, µM (highest dose often 58.9 µM), hits mostly inhibitors; Histone acetyltransferase KAT2A (Homo sapiens), Q92830
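GCN5L2 (20nM final) in 50mM HEPES, 0.1mM EDTA pH 7.5, 0.01% Tween-20 was preincubated 15 min at room temperature with compound, then given ThioGlo1 (50uM), H3(1-25) peptide (75uM) and acetyl-CoA (70uM); CoA-thiol fluorescence (Ex340/Em540) was read at 0 and 20 min.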
PI5P4Ka inh: qHTS for Inhibitors of phosphatidylinositol 5-phosphate 4-kinase (PI5P4K). PI5P4Kalpha enzyme, ADP-Glo luminescence, 60 min; active compounds read low. max response, %. 330,000 compounds, 1.2% hits. AID 652105, 2013; active means max response of -50% or lower; inconclusive means between -30% and -50%; inactive means -30% or higher; further: value at the top dose of about 77 µM
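ADP-Glo luminescence end-point read after a 60 min room-temperature kinase reaction of PI5P4Kalpha plus substrate, initiated with ATP at 5 microM final. Buffer: 0.038 M HEPES pH 7.4, EGTA, 0.1% CHAPS, 5% DMSO.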
PLK1 PBD block: qHTS for Inhibitors of PLK1-PDB (polo-like kinase 1 - polo-box domain): Primary Screen. Serine/threonine-protein kinase PLK1 (Homo sapiens), P53350. Plk1 PBD binding of FITC phosphopeptide, fluorescence polarization. Potency, µM, actives largely listed as inhibitors. 360,000 compounds, 2.8% hits. AID 720504, 2013; further: series mostly up to about 57 µM; nearly all actives have a fitted effect of over 65% in size
Target sequence (P53350 whole entry, looked up, the tested form may be a part): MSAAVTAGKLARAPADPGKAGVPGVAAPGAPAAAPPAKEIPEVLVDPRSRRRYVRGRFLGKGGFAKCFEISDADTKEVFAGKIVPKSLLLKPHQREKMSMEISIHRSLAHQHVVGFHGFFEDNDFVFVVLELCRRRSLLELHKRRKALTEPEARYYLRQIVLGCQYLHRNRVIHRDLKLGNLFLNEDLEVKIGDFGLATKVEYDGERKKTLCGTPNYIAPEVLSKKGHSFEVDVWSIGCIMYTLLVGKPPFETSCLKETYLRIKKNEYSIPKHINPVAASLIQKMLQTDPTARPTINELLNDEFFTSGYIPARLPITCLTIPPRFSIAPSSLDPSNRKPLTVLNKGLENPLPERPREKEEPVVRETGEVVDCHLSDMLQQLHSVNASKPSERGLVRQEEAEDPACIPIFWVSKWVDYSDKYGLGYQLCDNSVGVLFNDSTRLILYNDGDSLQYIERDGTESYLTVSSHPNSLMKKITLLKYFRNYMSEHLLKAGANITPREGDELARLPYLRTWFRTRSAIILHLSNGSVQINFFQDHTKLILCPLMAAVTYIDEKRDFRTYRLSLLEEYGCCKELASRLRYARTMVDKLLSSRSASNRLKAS
Large screens that a line does not name were inactive; ! = not active in a repeat. A selection: hits, their analogues and other compounds. The true share with any hit is near 7%. Unless noted, the call rests on the fitted dose curve; in most records, active means well fitted curve in the direction sought with a large enough effect; inconclusive means small, poorly fitted or top-dose-only effect, or another doubt; inactive means no such curve, though single readings can be large; an effect the other way counts as inactive or inconclusive.

CCn1nc(-c2ccccc2C)nc2c(=O)n(C)c(=O)nc1-2	none (no result: BAZ2B block, KAT2A inh, PI5P4Ka inh, PLK1 PBD block)
Cc1cc(-c2ccc(C)c(S(=O)(=O)N(C)c3ccc(C)c(C)c3)c2)on1	none (no result: PI5P4Ka inh, PLK1 PBD block)
N#CC1=C(N)C2=C(N3CCCCC3)CCCC2C1(C#N)C#N (stereo unspecified)	BAZ2B block 50.1µM, PI5P4Ka inh -54.0, PLK1 PBD block inconclusive
CCN(CC)CCCN1C(=O)C(=O)/C(=C(/O)c2ccc(C)cc2)C1c1ccccn1 (stereo unspecified)	BAZ2B block inconclusive, JMJD2A Tudor inh 89.1µM (no result: KAT2A inh)
CCCC12CN3CC(C)(CN(C1)C3c1ccco1)C2=O (stereo unspecified)	JMJD2A Tudor inh 56.2µM, PLK1 PBD block 18.9µM
Cc1ccc(C(=O)Oc2c(S(=O)(=O)c3ccccc3)c(C)nn2-c2ccccc2)cc1	BAZ2B block inconclusive, JMJD2A Tudor inh 14µM (no result: PI5P4Ka inh, PLK1 PBD block)
CCC(C)NC(=O)c1ccc2nc(-c3ccco3)c(-c3ccco3)nc2c1 (stereo unspecified)	none (no result: BAZ2B block, KAT2A inh, PI5P4Ka inh, PLK1 PBD block)
Cc1ccc(N2C(=O)[C@@H]3[C@H](C2=O)C2c4ccccc4C=CN2[C@@H]3C(=O)c2ccco2)cc1 (stereo partly specified)	HP1b binding inh inconclusive, BAZ2B block inconclusive, JMJD2A Tudor inh inconclusive, PLK1 PBD block inconclusive
Oc1ccc2c(c1)c1ccccc1c1ncccc21	none (no result: BAZ2B block, KAT2A inh)
CCOc1ccc(CN2CCN(S(=O)(=O)c3ccc(NC(C)=O)cc3)CC2)cc1OC	HP1b binding inh inconclusive, BAZ2B block 50µM, JMJD2A Tudor inh 22µM (no result: PI5P4Ka inh)
O=C(Nc1ccccc1)C(Cl)C(=O)c1ccccc1 (stereo unspecified)	PLK1 PBD block 1.5µM
Cc1ccc(Nc2nc(N)nc(CSc3nncn3C)n2)cc1	none
CCCN(CC(=O)Nc1ccccc1OC)C(=O)CNC(=O)c1ccc(C)s1	none (no result: BAZ2B block, KAT2A inh)
CCn1cc(C(=O)N2CCN(c3ccc(F)cc3)CC2)c(=O)c2cc(S(=O)(=O)N3CCOCC3)ccc21	none (no result: BAZ2B block, PI5P4Ka inh, PLK1 PBD block)
O=C(CSc1nnc(CNC(=O)c2c(F)cccc2Cl)o1)Nc1ccccc1F	none (no result: PI5P4Ka inh, PLK1 PBD block)
Oc1c(N=NC(=S)Nc2ccccc2F)c2ccccc2n1Cc1ccccc1	HP1b binding inh inconclusive, BAZ2B block inconclusive, JMJD2A Tudor inh inconclusive
Cc1cc(C)c(NC(=O)CN(C)S(=O)(=O)c2ccc3c(c2)c(=O)n(C)c(=O)n3C)c(C)c1	none (no result: PI5P4Ka inh, PLK1 PBD block)
O=C(CCC1N=C2c3ccccc3N=C(SCC(=O)Nc3cccc(Cl)c3)N2C1=O)NCc1ccco1 (stereo unspecified)	none (no result: PI5P4Ka inh, PLK1 PBD block)
CCOC(=O)N1CCC(NCCNC(=O)c2ccccc2)CC1	BAZ2B block 45µM!, JMJD2A Tudor inh 2.2µM!
O=C(O)c1cc(=O)n(Cc2ccccc2)c(=O)[nH]1	BAZ2B block inconclusive, JMJD2A Tudor inh 28µM, PI5P4Ka inh inconclusive
COc1cc(C2Nc3ccccc3NC3=C2C(=O)CC(C)(C)C3)cc(OC)c1OC (stereo unspecified)	none
O=C(c1ccc(-n2ccnc2)cc1)N1CCCC(CO)(Cc2cccc(Cl)c2)C1 (stereo unspecified)	none
NC(=O)N/N=C/c1coc2ccc(O)cc2c1=O	none
S=c1[nH]nc(COc2ccccc2)n1/N=C/c1ccc(Cl)cc1	PLK1 PBD block 26.7µM
CCc1ccc(CNC(=O)c2cnc3sc(N4CCOCC4)nn3c2=O)cc1	none (no result: PI5P4Ka inh, PLK1 PBD block)
O=C(N/N=C/c1ccoc1)c1cc(O)cc(O)c1	HP1b binding inh 44.7µM, BAZ2B block 20µM, JMJD2A Tudor inh 25.1µM, KAT2A inh inconclusive, PI5P4Ka inh -71.3, PLK1 PBD block inconclusive
COc1ccccc1C(=O)NCC(c1ccc(N(C)C)cc1)N1CCc2ccccc21 (stereo unspecified)	HP1b binding inh 11µM, BAZ2B block 10µM, JMJD2A Tudor inh 11µM (no result: PI5P4Ka inh, PLK1 PBD block)
S=c1[nH]nc(Cc2ccc(Br)cc2)n1/N=C/c1ccc(Cl)cc1	HP1b binding inh inconclusive, JMJD2A Tudor inh 79.4µM, PLK1 PBD block 3.36µM
CC(C)c1ccc(N2C(=O)CC(NNC(=O)c3ccccc3Cl)C2=O)cc1 (stereo unspecified)	none
Cc1nnc(SCc2nc3sc(C(=O)O)c(C)c3c(=O)[nH]2)s1	JMJD2A Tudor inh 31.6µM, KAT2A inh inconclusive, PI5P4Ka inh -61.7
